Usually inhibition stands for the relative decrease from the control value, in per cent.

Structures are written as SMILES. Unmarked numbers belong to inactive results. No rule for the calls is given here.

Sequence of L-lactate dehydrogenase (Plasmodium falciparum (isolate CDC / Honduras)) (Q27743 whole entry, looked up): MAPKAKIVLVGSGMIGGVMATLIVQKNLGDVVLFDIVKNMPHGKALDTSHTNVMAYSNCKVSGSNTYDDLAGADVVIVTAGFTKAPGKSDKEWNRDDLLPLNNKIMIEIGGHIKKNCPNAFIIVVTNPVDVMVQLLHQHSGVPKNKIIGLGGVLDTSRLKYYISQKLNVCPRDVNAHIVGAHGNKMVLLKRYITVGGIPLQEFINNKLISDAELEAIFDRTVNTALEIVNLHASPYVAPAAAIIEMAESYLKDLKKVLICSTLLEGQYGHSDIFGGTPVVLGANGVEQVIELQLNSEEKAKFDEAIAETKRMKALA

The assay has as its target L-lactate dehydrogenase (Plasmodium falciparum (isolate CDC / Honduras)) (UniProt Q27743). Description: PfLDH activity inhibition – cell lysate, 3D7 strain, counter-screen for P. falciparum growth inhibition project (AID 2304).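 Also: 0% = vehicle and 100% = reference inhibitor.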 Particulars: P. falciparum 3D7 crude extract, LDH APAD/NBT absorbance; at 2 µM; hits give high values.
For the compound `Cc1[nH]nc2ccc(-c3cc(OC[C@@H](N)Cc4ccccc4)cnc3-c3cc4ccccc4s3)cc12`, the inhibition is -3%.
Then `Cc1ccc(Nc2c3ccccc3nc3ccc(C)cc23)cc1`, with -2%; and `NS(=O)(=O)c1cccc(N=Cc2c(O)[nH]c3ccc(S(=O)(=O)Cc4c(Cl)cccc4Cl)cc23)c1`, with 4%.
As for `CCNC(=O)Nc1ccc(N(C)c2ccnc(Nc3ccc(CS(C)(=O)=O)cc3)n2)cc1`, the figure is 2%.
As for `O=C(O)c1ccc(-c2cnc3ccc(NC4CCC(O)CC4)nn23)cc1` (centres undefined), the inhibition is 3%.
Then `CCN(CC)CCCC(C)Nc1nc(C=Cc2ccc(Br)cc2)nc2cc(Cl)ccc12` (centres undefined), with -6%.
On to `COc1ccc(NC(=O)c2ccc(-c3cccc(OCc4ccccc4)c3)cc2)cc1N1CCN(C)CC1`, for which the inhibition was -1%.
As for `CN(C)CC(O)COc1ccc(Nc2ncc([N+](=O)[O-])c(Nc3ccccc3O)n2)cc1` (centres undefined), the figure is -4%.
On to `CCc1cc2c3c(N)nc(N)nc3ccc2n1C(C)(C)C`, for which the inhibition is -11%.
Then `CC(Sc1n[nH]c(-c2ccccc2Br)n1)C(=O)Nc1ccc(F)cc1` (centres undefined), with 1%; and `O=c1c2cccnc2sn1-c1ccccc1`, with 0%.
Then `O=C(CN1C(=O)CC1S(=O)(=O)Cc1ccco1)NCCCCCCc1ccc(F)cc1` (centres undefined), with -4%.
In the case of `CCN(CC)CCNC(=O)c1ccc(N=Cc2c(O)[nH]c3ccc(S(=O)(=O)Cc4c(Cl)cccc4Cl)cc23)cc1`, the inhibition was 3%.
Then `N#Cc1ccc(C(=O)Nc2cc(-c3cccc(O)c3)cc3[nH]ncc23)cc1`, with -1%.

Source of the values: PubChem BioAssay.
